Measured values taken from PubChem BioAssay (NCI).
This is part of a sample that, as a whole, favours compounds with a hit. Of some 83,000 tested, about 20% had one in any assay.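 Step 1: grow cells in 96-well plates. Step 2: add test compound at a single concentration. Step 3: incubate 48 h. Step 4: record percent growth.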 Unmarked numbers belong to inactive results. Active and inactive are the calls of the source. The calls were made as follows: active = growth percent below 10; inactive = the rest.

How the values were obtained:
Experiment in all cases: NCI-60 one-dose screen, 48 h (100 = growth as untreated, 0 = no growth, -100 = all killed)
Settings in all cases: 10 µM unless noted
SR leukemia = system: SR leukemia
OVCAR-8 ovarian = system: OVCAR-8 ovarian
OVCAR-5 ovarian = system: OVCAR-5 ovarian
SK-OV-3 ovarian = system: SK-OV-3 ovarian
OVCAR-3 ovarian = system: OVCAR-3 ovarian
HS 578T breast = system: HS 578T breast
NCI/ADR-RES ovarian = system: NCI/ADR-RES ovarian
OVCAR-4 ovarian = system: OVCAR-4 ovarian
IGROV1 ovarian = system: IGROV1 ovarian
RPMI-8226 leukemia = system: RPMI-8226 leukemia

## Cc1nn(-c2ccccc2)cc1/C=C1\SC(N2CCCCC2)=NC1=O
SR leukemia
  growth: 8.09% (active)
OVCAR-8 ovarian
  growth: 81.4%
OVCAR-5 ovarian
  growth: 103%
SK-OV-3 ovarian
  growth: 119%
OVCAR-3 ovarian
  growth: 96.4%
HS 578T breast
  growth: 99.7%
NCI/ADR-RES ovarian
  growth: 89.7%

## Oc1ccccc1/C=N/N1CCCCCC1
SR leukemia
  growth: 99.3%
OVCAR-8 ovarian
  growth: 116%
OVCAR-5 ovarian
  growth: 105%
SK-OV-3 ovarian
  growth: 112%
OVCAR-3 ovarian
  growth: 108%
HS 578T breast
  growth: 114%
NCI/ADR-RES ovarian
  growth: 101%

## O=C(C(=O)N1CCOCC1)c1cn(CCCn2cc(C(=O)C(=O)N3CCOCC3)c3ccccc32)c2ccccc12
SR leukemia
  growth: 103%
OVCAR-8 ovarian
  growth: 104%
OVCAR-5 ovarian
  growth: 102%
OVCAR-4 ovarian
  growth: 109%
SK-OV-3 ovarian
  growth: 111%
IGROV1 ovarian
  growth: 107%
OVCAR-3 ovarian
  growth: 119%
NCI/ADR-RES ovarian
  growth: 109%

## COc1cnc2c(c1)C(=O)c1c-2n(CCCN2CCCC2)c(=O)c2cc(F)ccc12
SR leukemia
  growth: -9.13% (active)
OVCAR-8 ovarian
  growth: -13.3% (active)
OVCAR-5 ovarian
  growth: 5.78% (active)
OVCAR-4 ovarian
  growth: 4.61% (active)
SK-OV-3 ovarian
  growth: -24.6% (active)
OVCAR-3 ovarian
  growth: -29.1% (active)
HS 578T breast
  growth: 23.8%
NCI/ADR-RES ovarian
  growth: -3.22% (active)

## O=C(Oc1cccc2ccccc12)c1ccccc1C(=O)c1ccccc1
SR leukemia
  growth: 3.67% (active)
OVCAR-8 ovarian
  growth: 91.7%
OVCAR-5 ovarian
  growth: 102%
OVCAR-3 ovarian
  growth: 65.6%
HS 578T breast
  growth: 93.5%
NCI/ADR-RES ovarian
  growth: 90.4%

## c1ccc(-c2oc(-c3ccccc3)c3ccccc23)cc1
SR leukemia
  growth: 56.8%
OVCAR-8 ovarian
  growth: 102%
OVCAR-5 ovarian
  growth: 112%
SK-OV-3 ovarian
  growth: 116%
IGROV1 ovarian
  growth: 109%
OVCAR-3 ovarian
  growth: 124%
HS 578T breast
  growth: 97.7%
NCI/ADR-RES ovarian
  growth: 96.5%

## CC(=O)Nc1c(Cl)cc2c(c1Cl)Cc1ccccc1-2
SR leukemia
  growth: 101%
OVCAR-8 ovarian
  growth: 102%
OVCAR-5 ovarian
  growth: 85.4%
OVCAR-4 ovarian
  growth: 100%
SK-OV-3 ovarian
  growth: 113%
OVCAR-3 ovarian
  growth: 105%
NCI/ADR-RES ovarian
  growth: 103%

## COc1cccc(/C=N\NC(=O)c2ccncc2)c1O
SR leukemia
  growth: 21%
OVCAR-8 ovarian
  growth: 58.7%
OVCAR-5 ovarian
  growth: 67%
OVCAR-4 ovarian
  growth: 31.7%
SK-OV-3 ovarian
  growth: 56.8%
IGROV1 ovarian
  growth: 65.1%
OVCAR-3 ovarian
  growth: 13.6%
NCI/ADR-RES ovarian
  growth: 25.3%

## COc1cc(C2=NN(C=O)C(c3cccc(Nc4ccnc5cc(Cl)ccc45)c3)C2)cc(OC)c1OC (stereo unspecified)
SR leukemia
  growth: 9.32% (active)
OVCAR-8 ovarian
  growth: 70%
OVCAR-5 ovarian
  growth: 94.2%
OVCAR-4 ovarian
  growth: 69.3%
SK-OV-3 ovarian
  growth: 80.5%
IGROV1 ovarian
  growth: 102%
OVCAR-3 ovarian
  growth: 85.2%
NCI/ADR-RES ovarian
  growth: 65.5%

## COc1ccc(/C=C2\CCc3ccccc3C2=O)cc1
RPMI-8226 leukemia
  growth: 82.1%
OVCAR-8 ovarian
  growth: 90%
OVCAR-5 ovarian
  growth: 109%
OVCAR-4 ovarian
  growth: 89.6%
SK-OV-3 ovarian
  growth: 102%
IGROV1 ovarian
  growth: 81.8%
OVCAR-3 ovarian
  growth: 89.6%
HS 578T breast
  growth: 97.3%
NCI/ADR-RES ovarian
  growth: 60.5%

## CN1CCC[C@@H]1CCO[C@](C)(c1ccccc1)c1ccc(Cl)cc1
SR leukemia
  growth: 59.7%
OVCAR-5 ovarian
  growth: 73.6%
OVCAR-4 ovarian
  growth: 75.6%
SK-OV-3 ovarian
  growth: 73.9%
IGROV1 ovarian
  growth: 63.6%
OVCAR-3 ovarian
  growth: 100%
HS 578T breast
  growth: 80.9%
NCI/ADR-RES ovarian
  growth: 76.5%

## CCOc1cc(/C=C/C(=O)C(C(=O)/C=C/c2ccc(OC(=O)CNc3nc4ccccc4[nH]3)c(OCC)c2)C(=O)CNc2nc3ccccc3[nH]2)ccc1OC(=O)CNc1nc2ccccc2[nH]1
RPMI-8226 leukemia
  growth: -74.4% (active)
OVCAR-8 ovarian
  growth: 9.36% (active)
OVCAR-5 ovarian
  growth: 11.5%
OVCAR-4 ovarian
  growth: 26.9%
SK-OV-3 ovarian
  growth: 29.4%
IGROV1 ovarian
  growth: -33.2% (active)
OVCAR-3 ovarian
  growth: -2.21% (active)
HS 578T breast
  growth: -4.12% (active)
NCI/ADR-RES ovarian
  growth: 24.3%

## Cc1ccc(C(NC(=O)c2ccccc2)c2ccc3cccnc3c2O)cc1 (stereo unspecified)
SR leukemia
  growth: 11%
OVCAR-5 ovarian
  growth: 44.8%
OVCAR-4 ovarian
  growth: 19.8%
SK-OV-3 ovarian
  growth: 19.3%
OVCAR-3 ovarian
  growth: 31.5%
NCI/ADR-RES ovarian
  growth: 14%

## COC(=O)C1=CCC(n2cnc3c(N)ncnc32)O1 (stereo unspecified)
RPMI-8226 leukemia
  growth: 118%
OVCAR-8 ovarian
  growth: 96.3%
OVCAR-5 ovarian
  growth: 109%
OVCAR-4 ovarian
  growth: 106%
SK-OV-3 ovarian
  growth: 108%
IGROV1 ovarian
  growth: 109%
OVCAR-3 ovarian
  growth: 106%
HS 578T breast
  growth: 110%
NCI/ADR-RES ovarian
  growth: 95.4%

## Cc1cc(=O)[nH]c(/C(=N/Nc2ccccc2)C(=O)c2ccc(Cl)cc2)n1
RPMI-8226 leukemia
  growth: 96.6%
OVCAR-8 ovarian
  growth: 92.8%
OVCAR-5 ovarian
  growth: 117%
OVCAR-4 ovarian
  growth: 111%
SK-OV-3 ovarian
  growth: 98.3%
IGROV1 ovarian
  growth: 17.6%
OVCAR-3 ovarian
  growth: 97.5%
HS 578T breast
  growth: 83.6%
NCI/ADR-RES ovarian
  growth: 106%

## COc1cccc(N2CCN(c3cccc(C)n3)CC2)c1
RPMI-8226 leukemia
  growth: 115%
OVCAR-8 ovarian
  growth: 87.1%
OVCAR-5 ovarian
  growth: 96.5%
OVCAR-4 ovarian
  growth: 116%
SK-OV-3 ovarian
  growth: 107%
IGROV1 ovarian
  growth: -11.8% (active)
OVCAR-3 ovarian
  growth: 87.5%
HS 578T breast
  growth: 100%
NCI/ADR-RES ovarian
  growth: 95.5%

## COc1cc(/C=C/C(=O)C(C(=O)/C=C/c2ccc(OC(=O)CCNC34CC5CC(CC(C5)C3)C4)c(OC)c2)C(=O)CCNC23CC4CC(CC(C4)C2)C3)ccc1OC(=O)CCNC12CC3CC(CC(C3)C1)C2 (stereo unspecified)
RPMI-8226 leukemia
  growth: -51.6% (active)
OVCAR-8 ovarian
  growth: 8.87% (active)
OVCAR-5 ovarian
  growth: 37.8%
OVCAR-4 ovarian
  growth: 25.8%
SK-OV-3 ovarian
  growth: 42.8%
IGROV1 ovarian
  growth: -33.2% (active)
OVCAR-3 ovarian
  growth: 14.9%
HS 578T breast
  growth: 6.55% (active)
NCI/ADR-RES ovarian
  growth: 41.7%

## CN(C)c1ccc(-n2nc3ccccc3n2)cc1
RPMI-8226 leukemia
  growth: 357%
OVCAR-8 ovarian
  growth: 97.3%
OVCAR-5 ovarian
  growth: 80.3%
OVCAR-4 ovarian
  growth: 115%
SK-OV-3 ovarian
  growth: 113%
IGROV1 ovarian
  growth: -38.5% (active)
OVCAR-3 ovarian
  growth: 93.7%
HS 578T breast
  growth: 96.4%
NCI/ADR-RES ovarian
  growth: 106%

## C1=C(Cc2ccccc2)n2cnc3ncnc(c32)S1
RPMI-8226 leukemia
  growth: 28%
OVCAR-8 ovarian
  growth: 73.5%
OVCAR-5 ovarian
  growth: 70.5%
OVCAR-4 ovarian
  growth: 40.1%
SK-OV-3 ovarian
  growth: 19.7%
IGROV1 ovarian
  growth: 86.8%
OVCAR-3 ovarian
  growth: 15.8%
HS 578T breast
  growth: 75.3%
NCI/ADR-RES ovarian
  growth: 56.7%

## COc1cc(/C=C/C(=O)CC(=O)/C=C/c2ccc(OC(=O)CCNC34CC5CC(CC(C5)C3)C4)c(OC)c2)ccc1OC(=O)CCNC12CC3CC(CC(C3)C1)C2
RPMI-8226 leukemia
  growth: -30.4% (active)
OVCAR-8 ovarian
  growth: 14.7%
OVCAR-5 ovarian
  growth: 51.8%
OVCAR-4 ovarian
  growth: 65.3%
SK-OV-3 ovarian
  growth: 63.8%
IGROV1 ovarian
  growth: 6.65% (active)
OVCAR-3 ovarian
  growth: -7.82% (active)
HS 578T breast
  growth: 19.3%
NCI/ADR-RES ovarian
  growth: 78.4%

## COc1ccc(/C=C/C(=O)c2cccc(NS(C)(=O)=O)c2)cc1
SR leukemia
  growth: -10.2% (active)
OVCAR-5 ovarian
  growth: 94.9%
OVCAR-4 ovarian
  growth: 81.5%
SK-OV-3 ovarian
  growth: 110%
IGROV1 ovarian
  growth: 7.92% (active)
OVCAR-3 ovarian
  growth: 78.1%
HS 578T breast
  growth: 83.2%
NCI/ADR-RES ovarian
  growth: 85.2%

## CC(=O)N1N=C(c2ccc(Nc3ccnc4cc(Cl)ccc34)cc2)CC1c1ccc(Cl)cc1 (stereo unspecified)
SR leukemia
  growth: 2.79% (active)
OVCAR-5 ovarian
  growth: 87.9%
OVCAR-4 ovarian
  growth: 45.2%
SK-OV-3 ovarian
  growth: 68.1%
IGROV1 ovarian
  growth: 51.1%
OVCAR-3 ovarian
  growth: 29.2%
HS 578T breast
  growth: 41%
NCI/ADR-RES ovarian
  growth: 22.9%

## Cc1ccccc1NC(=O)NC(CC(N)=O)c1ccc2c(c1)nc(-c1cccc(Oc3ccc(C(C)(C)C)cc3)c1)n2CCCN1CCCCC1C (stereo unspecified)
RPMI-8226 leukemia
  growth: -29.2% (active)
OVCAR-8 ovarian
  growth: 3.11% (active)
OVCAR-5 ovarian
  growth: 88.8%
OVCAR-4 ovarian
  growth: 66.5%
SK-OV-3 ovarian
  growth: 103%
IGROV1 ovarian
  growth: 46.4%
OVCAR-3 ovarian
  growth: 53.2%
HS 578T breast
  growth: 6.75% (active)
NCI/ADR-RES ovarian
  growth: 94.3%

## COc1cc(/C=C/C(=O)CC(=O)/C=C/c2ccc(OC(=O)C3C4CC5CC(C4)CC3C5)c(OC)c2)ccc1OC(=O)C1C2CC3CC(C2)CC1C3 (stereo unspecified)
RPMI-8226 leukemia
  growth: 112%
OVCAR-8 ovarian
  growth: 97.2%
OVCAR-5 ovarian
  growth: 87.2%
OVCAR-4 ovarian
  growth: 105%
SK-OV-3 ovarian
  growth: 110%
IGROV1 ovarian
  growth: 33.3%
OVCAR-3 ovarian
  growth: 118%
HS 578T breast
  growth: 129%
NCI/ADR-RES ovarian
  growth: 107%

## Cc1cccc2nnc(-c3ccccc3)n12
SR leukemia
  growth: 93%
OVCAR-5 ovarian
  growth: 107%
OVCAR-4 ovarian
  growth: 104%
SK-OV-3 ovarian
  growth: 121%
IGROV1 ovarian
  growth: 115%
OVCAR-3 ovarian
  growth: 129%
HS 578T breast
  growth: 146%
NCI/ADR-RES ovarian
  growth: 107%

## Cc1cnc2nc(-c3ccc(N(C)C)cc3)cn2c1
RPMI-8226 leukemia
  growth: 117%
OVCAR-8 ovarian
  growth: 103%
OVCAR-5 ovarian
  growth: 78.4%
OVCAR-4 ovarian
  growth: 118%
SK-OV-3 ovarian
  growth: 119%
IGROV1 ovarian
  growth: -14.9% (active)
OVCAR-3 ovarian
  growth: 107%
HS 578T breast
  growth: 109%
NCI/ADR-RES ovarian
  growth: 85.9%

## Cc1ccc2nc(-c3ccc(N(C)C)c(Br)c3)cn2c1
RPMI-8226 leukemia
  growth: 71%
OVCAR-8 ovarian
  growth: 93.8%
OVCAR-5 ovarian
  growth: 92.6%
OVCAR-4 ovarian
  growth: 115%
SK-OV-3 ovarian
  growth: 94.4%
IGROV1 ovarian
  growth: -8.76% (active)
OVCAR-3 ovarian
  growth: 103%
HS 578T breast
  growth: 83.2%
NCI/ADR-RES ovarian
  growth: 78.2%

## O=[N+]([O-])c1ccc(NS(=O)(=O)c2ccc(Cl)c(Cl)c2)cc1
RPMI-8226 leukemia
  growth: 35.6%
OVCAR-8 ovarian
  growth: 79.2%
OVCAR-5 ovarian
  growth: 113%
OVCAR-4 ovarian
  growth: 63.4%
SK-OV-3 ovarian
  growth: 94.3%
IGROV1 ovarian
  growth: 88.7%
OVCAR-3 ovarian
  growth: 78.3%
HS 578T breast
  growth: 93.7%
NCI/ADR-RES ovarian
  growth: 83.2%
